# Inconclusive results are not listed. Active and inactive are the calls of the source. How the source made its calls, unless noted: active means hit-call score of the fitted dose curve at least 0.9, where 1 is the maximum; inconclusive means response in the unintended direction; inactive means score below 0.9.
# Tests used:
# [1] = biological target: Estrogen receptor (Homo sapiens) (UniProt P03372); assay: OT_ERa_GFPERaERE_0480: Odyssey Thera (OT) 8-hour HeLa Transcription Induction Assay for Estrogen Receptor (AID 2283381; active means hit-call score of the fitted dose curve at least 0.9, where 1 is the maximum; inactive means score below 0.9)
# Outline: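 Cells (HeLa) receive compound; after 8 h, reporter fluorescence is imaged and quantified by high-content analysis. Gain-of-signal relative to DMSO gives the endpoint.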
# [2] = biological target: Estrogen receptor (Homo sapiens) (UniProt P03372); assay: OT_ERa_GFPERaERE_0120: Odyssey Thera (OT) 2-hour HeLa Transcription Induction Assay for Estrogen Receptor (AID 2283382)
# Outline: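 Measures ESR1 pathway reporter gain-of-signal in HeLa cells after a 2-hour treatment, detected as fluorescent protein induction by microscopy, DMSO as baseline.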
# [3] = biological target: Peroxisome proliferator-activated receptor gamma (Homo sapiens) (UniProt P37231); assay: OT_PPARg_PPARgSRC1_0480: Odyssey Thera (OT) 8-hour Protein-Complementation Assay for Peroxisome Proliferator-activated Receptor Gamma / SRC-1 Co-activator (AID 2283387);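 further: nuclear to cytoplasmic split Venus YFP fluorescence ratio reporting PPARg SRC-1 interaction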
# Outline: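 HEK293T transiently transfected with PPARg and SRC-1 fused to Venus YFP fragments, compounds 8 h at 37C. Fixed, Draq5-stained cells imaged; nuclear/cytoplasmic 488 nm fluorescence ratio over at least 350 cells per image; gain fitted versus DMSO.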
# [4] = ATG_XTT_Cytotoxicity: Cytotoxicity Assessment in the Attagene TRANS-FACTORIAL HepG2 Assay (AID 2283584);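 on AC50: cells exposed to compound for 24 h before reading; active means loss of viability signal versus DMSO baseline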
# Outline: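 Viability endpoint from XTT after 24 h chemical exposure of reporter-transfected human HepG2 liver cells; signal loss fitted relative to DMSO negative control.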
# [5] = TOX21_p53_BLA_p2_viability: Viability Assessment in the Tox21 HCT-116 p53 Agonism Beta-lactamase Assay, Phase 2 (AID 2283591);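 further: compound exposure lasted 16 h at 37 °C; actives lower the ATP signal meaning cytotoxicity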
# Outline: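 HCT-116 p53-bla cells (4000/well) rested 5 h at 37C, then received compounds in DMSO (217-fold dilution) for 16 h at 37C, 5% CO2. After the CCF4 read, CellTiter-Glo was added; ATP luminescence was read after 30 min at room temperature.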
# Sequence of Estrogen receptor (Homo sapiens) (P03372 whole entry, looked up): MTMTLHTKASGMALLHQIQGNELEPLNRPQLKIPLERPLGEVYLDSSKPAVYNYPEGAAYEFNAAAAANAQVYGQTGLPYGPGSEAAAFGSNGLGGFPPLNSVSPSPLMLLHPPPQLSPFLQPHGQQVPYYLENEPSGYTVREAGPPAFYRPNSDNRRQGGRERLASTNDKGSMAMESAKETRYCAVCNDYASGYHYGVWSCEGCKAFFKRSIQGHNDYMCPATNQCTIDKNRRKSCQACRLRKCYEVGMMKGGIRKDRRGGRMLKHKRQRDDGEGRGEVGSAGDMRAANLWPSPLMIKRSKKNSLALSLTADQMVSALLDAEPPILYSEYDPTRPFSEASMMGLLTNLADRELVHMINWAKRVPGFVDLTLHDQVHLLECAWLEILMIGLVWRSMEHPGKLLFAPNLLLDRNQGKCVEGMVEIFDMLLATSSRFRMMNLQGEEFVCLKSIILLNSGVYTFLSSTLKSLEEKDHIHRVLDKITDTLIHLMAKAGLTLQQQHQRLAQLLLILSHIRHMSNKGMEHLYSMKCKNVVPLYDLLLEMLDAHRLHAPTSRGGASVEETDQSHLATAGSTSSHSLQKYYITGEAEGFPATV
# Sequence of Peroxisome proliferator-activated receptor gamma (Homo sapiens) (P37231 whole entry, looked up, the tested form may be a part): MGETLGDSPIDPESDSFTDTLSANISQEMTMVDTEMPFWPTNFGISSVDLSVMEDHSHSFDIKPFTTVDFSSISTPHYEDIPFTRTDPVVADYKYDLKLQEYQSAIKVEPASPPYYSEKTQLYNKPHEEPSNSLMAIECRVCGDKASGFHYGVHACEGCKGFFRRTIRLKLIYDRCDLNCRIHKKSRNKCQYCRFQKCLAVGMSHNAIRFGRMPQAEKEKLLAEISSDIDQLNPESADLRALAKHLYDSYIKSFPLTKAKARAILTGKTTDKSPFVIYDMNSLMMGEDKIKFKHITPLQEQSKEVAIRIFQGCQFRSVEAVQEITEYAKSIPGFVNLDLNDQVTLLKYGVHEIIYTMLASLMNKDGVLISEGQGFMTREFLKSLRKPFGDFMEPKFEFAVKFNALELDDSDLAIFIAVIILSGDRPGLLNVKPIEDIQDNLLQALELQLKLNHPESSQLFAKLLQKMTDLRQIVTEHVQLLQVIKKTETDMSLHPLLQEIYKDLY
smiles,measurement,setting,value
O=C1C(N(CO)C(=O)NCO)N(CO)C(=O)N1CO (stereo not given),outcome,[1],inactive
same,outcome,[2],inactive
same,outcome,[3],inactive
same,outcome,[4],inactive
same,outcome,[5],inactive
CCC(C)(C)C1CCCCC1OC(C)=O (stereo not given),outcome,[4],inactive
O=c1[nH]c(=O)c2[nH]c(=O)[nH]c2[nH]1,outcome,[4],inactive
same,outcome,[5],inactive
CC(C)COC(=O)C=Cc1ccccc1,outcome,[4],inactive
same,outcome,[5],inactive
Cc1ccc([N+](=O)[O-])cc1S(=O)(=O)O,outcome,[4],inactive
same,outcome,[5],inactive
[Cl][Nd]([Cl])[Cl],outcome,[4],inactive
same,outcome,[5],inactive
CCCCC(CC)COC(=O)c1ccccc1O (stereo not given),outcome,[4],inactive
same,outcome,[5],inactive
COC(=O)C1=C(C)NC(C)=C(C(=O)OCC(C)C)C1c1ccccc1[N+](=O)[O-] (stereo not given),outcome,[4],inactive
same,outcome,[5],inactive
O=C(Nc1ccccc1)c1ccccc1O,outcome,[4],inactive
same,outcome,[5],inactive
O=C1c2cccc(O)c2C(=O)c2c(O)cc(CO)cc21,outcome,[4],inactive
same,outcome,[5],inactive
CC=CC(=O)N(CC)c1ccccc1C,outcome,[4],inactive
same,outcome,[5],inactive
Nc1nc2ccccc2[nH]1,outcome,[4],inactive
same,outcome,[5],inactive
C=CC(C)(C)C,outcome,[4],inactive
same,outcome,[5],inactive
C/C=C\C/C=C/CCCCCCCCOC(C)=O,outcome,[4],inactive
same,outcome,[5],inactive
O=c1c2ccccc2nnn1CCl,outcome,[4],inactive
same,outcome,[5],inactive
CCCOCCOCCOCCO,outcome,[4],inactive
same,outcome,[5],inactive
COC(=O)c1ccc2cc(C(=O)OC)ccc2c1,outcome,[4],inactive
same,outcome,[5],inactive
OCCN(CCO)c1ccccc1,outcome,[4],inactive
same,outcome,[5],inactive
CC(C)(c1cc(Br)c(OCCO)c(Br)c1)c1cc(Br)c(OCCO)c(Br)c1,AC50,[4],23.3 µM (active)
same,AC50,[5],37.3 µM (active)
O=C(O)c1cc2ccccc2nc1C(=O)O,outcome,[4],inactive
same,outcome,[5],inactive
CN(C)CCCN(C)C,outcome,[4],inactive
same,outcome,[5],inactive
COc1ccc(C(Cl)=C(c2ccc(OC)cc2)c2ccc(OC)cc2)cc1,outcome,[4],inactive
same,outcome,[5],inactive
CC(C)CCCC(C)CC=O (stereo not given),outcome,[4],inactive
same,outcome,[5],inactive
N[C@H]1C(O)O[C@H](CO)[C@H](O)[C@@H]1O (stereo not given in full),outcome,[4],inactive
same,outcome,[5],inactive
Cc1oncc1C(=O)Nc1ccc(C(F)(F)F)cc1,outcome,[4],inactive
same,outcome,[5],inactive
CC(C)=CCC/C(C)=C\C#N,outcome,[4],inactive
same,outcome,[5],inactive
CC(=O)[C@@]1(O)CC[C@H]2[C@@H]3C[C@H](C)C4=CC(=O)C=C[C@]4(C)[C@@]3(F)[C@@H](O)C[C@@]21C,outcome,[4],inactive
same,outcome,[5],inactive
CCOCC(=O)O,outcome,[4],inactive
same,outcome,[5],inactive
CC(C)c1ccc2c(c1)CC[C@H]1[C@](C)(CN)CCC[C@]21C,AC50,[4],9.98 µM (active)
same,AC50,[5],42.6 µM (active)
O=C1CCCCCN1SSN1CCCCCC1=O,outcome,[4],inactive
same,outcome,[5],inactive
CC(=O)c1ccc[nH]1,outcome,[4],inactive
same,outcome,[5],inactive
CCOC(=O)CC(C(C)=O)C(C)=O,outcome,[4],inactive
same,outcome,[5],inactive
Cc1cccc(N)n1,outcome,[4],inactive
same,outcome,[5],inactive
C=C[C@](C)(O)CC[C@@H]1[C@@]2(C)CCCC(C)(C)[C@@H]2CC[C@@]1(C)O,AC50,[4],119 µM (active)
same,AC50,[5],47.1 µM (active)
N#[N+]c1ccc2c(S(=O)(=O)[O-])cccc2c1O,outcome,[4],inactive
same,outcome,[5],inactive
CCC(C)C=O (stereo not given),outcome,[4],inactive
same,outcome,[5],inactive
CC(C)CC(O)Cc1ccccc1 (stereo not given),outcome,[4],inactive
same,outcome,[5],inactive
CC(=O)Nc1nnc(S(N)(=O)=O)s1,outcome,[4],inactive
same,outcome,[5],inactive
O=C1CCCN1CCO,outcome,[4],inactive
same,outcome,[5],inactive
CC(=O)Oc1ccc(C)cc1,outcome,[4],inactive
same,outcome,[5],inactive
O=C(Cl)c1cc(C(=O)Cl)cc(C(=O)Cl)c1,outcome,[4],inactive
same,outcome,[5],inactive
O=c1[nH]nc(-c2ccc([N+](=O)[O-])o2)o1,outcome,[4],inactive
same,outcome,[5],inactive
C=CC(=O)OCCC(=O)O,outcome,[4],inactive
same,outcome,[5],inactive
CC1=CC[C@H](C(C)C)C=C1,outcome,[4],inactive
same,outcome,[5],inactive
